In PubChem BioAssay AID1851 (National Center for Advancing Translational Sciences (NCATS), 2009):
Several values for one entry are separate records, joined by “and”; a condition that tells them apart may be missing. Identical values can stand only once. Among all 16,000 compounds or so, about 2,600 (16%) were called active. About 20% were inconclusive and are not listed. Not all results are given here. A number with no mark means an inactive call. The call rests on the fitted dose curve; in most records, active means well fitted curve in the direction sought with a large enough effect; inconclusive means small, poorly fitted or top-dose-only effect, or effect the other way; inactive means no such curve, though single readings can be large or run the other way. Peptide text beside a SMILES is read from it. * marks the point of attachment. Cbz = O=C(OCc1ccccc1)*

target: Cytochrome P450 2D6 (Homo sapiens) (UniProt P10635); experiment: Cytochrome panel assay with activity outcomes; settings: recombinant CYP, pro-luciferin dealkylation, luminescence, p450-cyp2d6; series mostly up to 57.1 µM
Sequence (P10635 whole entry, looked up): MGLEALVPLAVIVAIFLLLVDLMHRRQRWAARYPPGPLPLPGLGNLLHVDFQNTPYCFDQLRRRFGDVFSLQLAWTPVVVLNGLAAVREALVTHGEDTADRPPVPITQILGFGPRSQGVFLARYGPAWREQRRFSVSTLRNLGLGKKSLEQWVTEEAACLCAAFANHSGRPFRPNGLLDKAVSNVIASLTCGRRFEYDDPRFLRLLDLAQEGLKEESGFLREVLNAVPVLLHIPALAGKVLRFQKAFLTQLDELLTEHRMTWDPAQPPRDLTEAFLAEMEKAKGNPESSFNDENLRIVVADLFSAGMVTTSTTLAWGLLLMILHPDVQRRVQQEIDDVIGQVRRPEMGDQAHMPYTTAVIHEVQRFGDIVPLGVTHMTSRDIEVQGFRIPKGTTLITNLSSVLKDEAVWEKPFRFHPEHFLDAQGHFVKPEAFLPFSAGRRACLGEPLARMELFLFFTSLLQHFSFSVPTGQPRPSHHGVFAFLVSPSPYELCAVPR
On the % scale 0 is the no-effect control and ±100 the full control effect.

SMILES	AC50	activity, negative = inhibition
COCCn1c(=O)c(-c2cc(F)cc(F)c2)nc2cnc(N3CCNCC3)nc21	inactive	
COc1[nH]c2ccc(F)cc2c1C(=O)OCC1CCN(CCNS(C)(=O)=O)CC1	inactive	
Cn1c(=O)c2c(nc(Cl)n2Cc2ccc(Cl)c(Cl)c2)n(C)c1=O	inactive	
C[N+]1(CCOc2ccc([N+](=O)[O-])cc2)CCOCC1	inactive	
CC(C)[C@H](NC(=O)OCc1ccccc1)C(=O)N[C@H](C=O)Cc1ccccc1 (Cbz-Val-Phe-aldehyde)	inactive	
Cn1ncc([N+](=O)[O-])c1C(=O)N1CCOCC1	inactive	
Cc1cccc(CNc2ncncc2-c2ccccc2Cl)c1	2 µM (active)	
COc1ccc(C(=O)N2CCC[C@@]3(CCN(Cc4cc(C(F)(F)F)cc(C(F)(F)F)c4)C3)C2)cc1	inactive	
CCC/C=C(\CCC)C(NS(=O)(=O)c1ccc(C(F)(F)F)cc1)c1ccc(C(=O)OC)cc1 (centres undefined)	inactive	
CCNC(=S)N1CCC(NC(=O)C2CCCCC2)CC1	inactive	
Cc1nc(NS(=O)(=O)c2ccc(Br)cc2)c2c3c(sc2n1)CCC3	inactive	
Cc1cc(C)n(-c2cc(N3CCN(S(=O)(=O)c4ccc(C)c(C)c4)CC3)ccc2[N+](=O)[O-])n1	0.501 µM (active)	
C/C(=N\NC(=O)c1ccc(Br)cc1)c1ccccc1	inactive	
COC(=O)c1ccc(NC(=O)Cn2nc(-c3ccncc3)nc2SCC(=O)Nc2nccs2)cc1	10 µM (active)	
COc1ccc(-n2c(=O)cnc3cnc(N(C)C)nc32)cc1	inactive	
C=CCn1c(=O)c(C(=O)NCCN(CC)CC)c(O)c2ccccc21	4.47 µM (active)	
COC(=O)COc1ccc2c(-c3cccc([N+](=O)[O-])c3)cc(=O)oc2c1	inactive	
Cc1ccc(C(=O)N/N=C\c2cccn2C)cn1	inactive	
COc1ccccc1-c1c(C)oc2c(CN3CCN(CCO)CC3)c(O)ccc2c1=O	inactive	
C[C@@]12CC[C@@H]3c4ccc(O)cc4CC[C@H]3[C@H]1C[C@@H](O)[C@H]2O	inactive	
CCOC(=O)c1cnc2cc(-c3ccc(C)cc3)nn2c1-c1ccccc1	inactive	
O=C(c1ccc([N+](=O)[O-])cc1)n1nc(-c2ccccc2)nc1NCc1ccccc1	inactive	
CO[C@@H]1COC(=O)C/C=C\[C@H](C)[C@@H](NS(=O)(=O)c2ccc(C)cc2)COC(=O)C/C=C\[C@@H]1C		1.88% [at 11.4 µM] and 8.18% [at 11.4 µM]
COCCNC(=O)C1CC(c2cccc(OC)c2)=NO1 (centres undefined)	inactive	
CC(CP(=O)(O)O)NC(=O)Cc1ccccc1 (centres undefined)	inactive	

SMILES	AC50	activity, negative = inhibition
CCN(C1CCCCC1)S(=O)(=O)c1ccc(S(=O)(=O)NCc2ccncc2)cc1	7.94 µM (active)	
CCC(c1nnnn1CC1CCCO1)N(CCN1CCOCC1)Cc1cc2cc(C)ccc2[nH]c1=O (centres undefined)	inactive	
COCCn1c(Cc2ccccc2)nnc1SCc1nc2ccccc2c(=O)[nH]1	inactive	
Nc1cc(=O)nc(SCC(=O)Nc2cccc3ccccc23)n1CCc1ccccc1	inactive	
COc1ccccc1-c1nccc(NCc2cccc(C)c2)n1	1.58 µM (active)	
COc1ccc(CNc2ncncc2-c2ccc(C(=O)N(C)C)cc2)c(OC)c1	20 µM (active)	
CCN(CC)CCn1c(=S)[nH]c2cc3c(cc2c1=O)OCO3	0.631 µM (active)	
CC1(C)C(=O)C(c2ccccc2)=C2CN3C(=O)N(CCc4ccccc4)C(=O)C3(Cc3ccccc3)C=C21 (centres undefined)	inactive	
C#CCCCO/N=C1/C[C@@H](O)[C@@H](O)[C@@H]2[C@@H]3C(=O)N(Cc4ccccc4)C(=O)[C@H]3CC[C@H]12		15.7% [at 11.4 µM]
COc1cccc(-c2cc(NCCc3c[nH]c4ccc(OC)cc34)ncn2)c1	15.8 µM (active)	
O=C1CCCC2=C1C(c1ccc(Cl)cc1)C1C(=O)c3ccccc3C1=N2 (centres undefined)	25.1 µM (active)	
Cc1cc(C)n(-c2ccc(F)cc2)c(=O)c1C(=O)O	inactive	
O=C1N=C(N2CCC(Cc3ccccc3)CC2)S/C1=C/c1cn[nH]c1-c1ccccc1	inactive	
CCC(C#CCN1CCCCC1)(CC)OCCC#N	inactive	
CC(=O)NC(NC(C)=O)c1ccc(Br)cc1	inactive	
O=C1N=C2SCCN2/C1=C\c1c(Cl)cccc1Cl	inactive	
O=c1c(-c2ccc(F)cc2)nc2cnc(N3CCNCC3)nc2n1-c1ccccc1	inactive	
CC1CCCC(NC(=O)c2n[nH]c(=O)c3ccccc23)C1C (centres undefined)	inactive	
CCn1c(SCC(=O)NC(=O)NCc2ccco2)nnc1-c1cccs1	inactive	
CN1CCN(c2ncnc3ccc(-c4cccc(NS(C)(=O)=O)c4)cc23)CC1	inactive	
Cc1ccccc1-c1nc(Nc2ccncc2)c2ccccc2n1	inactive	
O=C1CCC(c2ccccc2)(c2ccccc2)CC1		9.99% [at 11.4 µM]
CC(C)OCCCN1C(=O)c2ccccc2C1C(=O)NC1CCCCC1 (centres undefined)	inactive	
COc1ccc(CCNc2cc(-c3ccccc3)nc3ncnn23)cc1	inactive	
Cc1ccc(N=Nc2c(=O)[nH]n3c(C)cc(C)nc23)cc1	inactive	

SMILES	AC50	activity, negative = inhibition
c1cncc(CNc2cc(-c3ccoc3)ncn2)c1	inactive	
CC(C)NC[C@@H](O)c1ccc(O)c2ncccc12		-18.5% [at 11.4 µM]
C=C[C@H](N)CCC(=O)O	inactive	
O=C(NC1CCCCC1)C(c1cccs1)N(C(=O)C(F)(F)F)c1ccccc1 (centres undefined)	10 µM (active)	
COC(=O)[C@@]1(Cc2ccc(OC)cc2)[C@H]2c3cc(C(=O)N4CCCC4)n(CCn4cc([N+](=O)[O-])nc4C)c3C[C@H]2CN1C(=O)c1ccccc1	inactive	
CCOC(=O)C1=C(O)/C(=C/c2cc(OC)c(OC)c(OC)c2)N=C1C	inactive	
CCC/C=C(\CCC)C(NC(=O)Oc1ccc(F)cc1)c1ccc(C(=O)OC)cc1 (centres undefined)	inactive	
OCCCCNCc1ccc(OCc2ccccc2Cl)cc1	3.55 µM (active)	
COC(=O)c1cc2n(n1)CCN(Cc1ccccc1F)C2=O	inactive	
CC(C)C(NC(=O)C1CCCCC1)C(=O)NC1CCN(Cc2ccccc2)CC1 (centres undefined)	inactive	
O=S(=O)(c1cccc(C(F)(F)F)c1)N1CCC(c2cc(-c3cccc4ccccc34)n[nH]2)CC1	inactive	
CO[C@H]1COC(=O)C/C=C\[C@@H](C)COC(=O)[C@@H](CCSC)NC(=O)C/C=C\[C@@H]1C		14% [at 11.4 µM] and 6.2% [at 11.4 µM]
CC(C)=CCC/C(C)=C/CO/N=C1/C[C@@H](O)[C@@H](O)[C@@H]2[C@@H]3C(=O)N(C(C)(C)C)C(=O)[C@H]3CC[C@@H]12		6.78% [at 11.4 µM]
COc1ccccc1-c1ccc2ncnc(NCc3cccnc3)c2c1	7.94 µM (active)	
COc1ccc(CNCCC(c2ccc(OC(C)C)cc2)C(C)C)cc1OC (centres undefined)	0.251 µM (active)	
Cn1cc(C(=O)c2cccc(Cl)c2Cl)cc1C(=O)O	inactive	
CCn1cc(C(=O)O)c(=O)c2cc(F)c(N3CCN[C@@H](C)C3)c(F)c21	inactive	
CC(C)CCNC1=NCCCCC1	12.6 µM (active)	
O=C(CCN1C(=O)C2C3C=CC(C3)C2C1=O)N1CCN(c2cccc(Cl)c2)CC1 (centres undefined)	inactive	
O=C(c1cccc(F)c1)N1CCC2(CCN(Cc3nccs3)CC2)CC1	inactive	
COC(=O)Cc1cc(=O)n2[nH]c(C)c(-c3ccccc3)c2n1	inactive	
O=C(COc1ccccc1C(=O)N/N=C\c1ccc(O)c(O)c1)N/N=C/c1ccc(O)c(O)c1	inactive	
O=C(CCCc1ccccc1)N1CCN(c2ccc([N+](=O)[O-])cc2)CC1	inactive	
CN(C)c1ccc(C(c2ccc(N(C)C)cc2)c2ccc([N+](=O)[O-])cc2)cc1		14% [at 11.4 µM]
O=C(N/N=C/c1c(Nc2cccc(C(F)(F)F)c2)nc2ccccn2c1=O)c1ccccc1	inactive	

SMILES	AC50	activity, negative = inhibition
CCCCCCCCOC1OC(CO)C(O)C(O)C1NC(C)=O (centres undefined)	inactive	
O=[N+]([O-])c1cccc2cn[nH]c12	inactive	
CCc1ccc(N(C(=O)c2csnn2)C(C(=O)NCc2ccccc2)c2ccco2)cc1 (centres undefined)	inactive	
Fc1cccc(Cl)c1CSc1ncn[nH]1	inactive	
CN1CCN(c2ncc3nc(-c4ccc(Cl)cc4)c(=O)n(C4CC4)c3n2)CC1	inactive	
O=C(N/N=C/C=C/c1ccccc1)c1cc2c(ccc3ccccc32)o1	inactive	
O=C(c1cccc(F)c1)N1CCC[C@@]2(CCN(c3ccncc3)C2)C1	inactive	
CCOCCCn1cnc2c([nH]c3cc(OC)ccc32)c1=O	inactive	
COc1cccc(/C=N/NC(=O)C(=O)NCc2cccnc2)c1	inactive	
CN(C)Cc1ccccc1-c1cc(NC2CC2)ncn1	0.0398 µM (active)	
CCC(=O)Nc1nnc(C(C)(C)C)s1	inactive	
CC(=O)c1c(C)nc(-c2ccccc2)n1O	inactive	
Cn1c(=O)c(-c2ccc(F)cc2)nc2cncnc21	inactive	
CCC[C@H]1C(=O)N2C(N(C)C)=Nc3ccc(C)cc3N2C1=O	inactive	
Cc1cc(-c2c(C)[nH]n(-c3ccccc3)c2=O)n(-c2ccccc2)n1	inactive	
O=C(c1csnn1)N1CCC2(CCCN(Cc3ccccc3)C2)CC1	1.26 µM (active)	
Cc1cc(=O)oc(C)c1C(=O)NCc1cccnc1	inactive	
COCCn1c(=O)c(-c2ccc(OC)cc2)nc2cnc(N3CCNCC3)nc21	inactive	
CC1(C)C2([N+](=O)[O-])CN3CC1([N+](=O)[O-])CN(C2)C31CCCC1	inactive	
COCCn1c(=O)c(-c2ccccc2)nc2cnc(Nc3cccc(OC)c3)nc21	inactive	
CCc1ccc(OCC(=O)NNC(=O)CSc2ncnc3sc(C)c(C)c23)cc1	inactive	
COc1ccc(N2CCN(S(=O)(=O)c3ccc4c(c3)CCCC4)CC2)c([N+](=O)[O-])c1	inactive	
Cc1noc(NS(=O)(=O)c2ccc(NC(=O)CC34CC5CC(CC(Br)(C5)C3)C4)cc2)c1C	inactive	
COc1cccc(C2C(C(=O)c3cc4ccccc4o3)=C(O)C(=O)N2c2cc(C)on2)c1OC (centres undefined)	inactive	
